From the supplement of paper PMC9694430

Tests used:
Assay in all cases: thermal shift delta Tm vs DMSO control; higher = stronger stabilization (binding)
Settings in all cases: 12.5 µM; protein concentration 2 µM
LOC_OS02G45750-cb003 = tested on: LOC_OS02G45750-cb003
In short: (§1)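 Thermal shift values come from differential scanning fluorimetry on purified rice kinase domains made in E. coli, with melting temperatures obtained from Boltzmann fits. Samples of 19.5 μl held 2 μM kinase, 100 mM potassium phosphate pH 7.5, 150 mM NaCl, 10% glycerol, 5 × SYPRO Orange and compound in DMSO, and were heated from 25°C to 95°C at 0.05°C/s. Each shift is a triplicate mean relative to the DMSO-only protein sample.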

LOC_OS02G54510-cb004 = tested on: LOC_OS02G54510-cb004
In short: as §1

LOC_OS03G04050-cb001 = tested on: LOC_OS03G04050-cb001
In short: as §1

LOC_OS03G12390-cb001 = tested on: LOC_OS03G12390-cb001
In short: as §1

LOC_OS03G27990-cb004 = tested on: LOC_OS03G27990-cb004
In short: as §1

LOC_OS03G50450-cb001 = tested on: LOC_OS03G50450-cb001
In short: as §1

LOC_OS03G50810-cb003 = tested on: LOC_OS03G50810-cb003
In short: as §1

LOC_OS04G35114-cb001 = tested on: LOC_OS04G35114-cb001
In short: as §1

LOC_OS04G38480-cb003 = tested on: T1, LOC_OS04G38480-cb003
T1 sequence (whole entry): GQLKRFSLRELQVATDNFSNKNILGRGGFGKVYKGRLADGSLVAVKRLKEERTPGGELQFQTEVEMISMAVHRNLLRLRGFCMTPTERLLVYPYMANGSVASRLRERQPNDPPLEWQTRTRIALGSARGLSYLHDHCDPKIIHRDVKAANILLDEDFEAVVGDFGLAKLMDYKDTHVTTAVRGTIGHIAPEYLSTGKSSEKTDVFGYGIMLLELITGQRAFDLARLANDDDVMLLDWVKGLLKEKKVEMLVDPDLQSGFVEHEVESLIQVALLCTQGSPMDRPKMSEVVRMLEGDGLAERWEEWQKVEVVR
In short: as §1

LOC_OS04G41100-cb001 = tested on: T2, LOC_OS04G41100-cb001
T2 sequence (whole entry): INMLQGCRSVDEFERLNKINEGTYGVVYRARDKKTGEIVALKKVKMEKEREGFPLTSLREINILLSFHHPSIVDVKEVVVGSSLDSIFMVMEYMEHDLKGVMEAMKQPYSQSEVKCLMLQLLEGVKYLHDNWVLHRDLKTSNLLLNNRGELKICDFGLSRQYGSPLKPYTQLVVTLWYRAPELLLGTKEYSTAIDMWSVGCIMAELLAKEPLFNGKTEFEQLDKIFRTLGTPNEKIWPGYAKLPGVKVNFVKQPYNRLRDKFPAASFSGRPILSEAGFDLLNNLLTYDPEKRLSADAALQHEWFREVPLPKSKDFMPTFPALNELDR
In short: as §1

LOC_OS04G57630-cb004 = tested on: LOC_OS04G57630-cb004
In short: as §1

LOC_OS05G07850-cb002 = tested on: LOC_OS05G07850-cb002
In short: as §1

LOC_OS05G16824-cb004 = tested on: LOC_OS05G16824-cb004
In short: as §1

LOC_OS05G28520-cb001 = tested on: LOC_OS05G28520-cb001
In short: as §1

LOC_OS05G30820-cb001 = tested on: LOC_OS05G30820-cb001
In short: as §1

LOC_OS05G43570-cb004 = tested on: LOC_OS05G43570-cb004
In short: as §1

LOC_OS06G16330-cb003 = tested on: LOC_OS06G16330-cb003
In short: as §1

LOC_OS06G22820-cb001 = tested on: T3, LOC_OS06G22820-cb001
T3 sequence (whole entry): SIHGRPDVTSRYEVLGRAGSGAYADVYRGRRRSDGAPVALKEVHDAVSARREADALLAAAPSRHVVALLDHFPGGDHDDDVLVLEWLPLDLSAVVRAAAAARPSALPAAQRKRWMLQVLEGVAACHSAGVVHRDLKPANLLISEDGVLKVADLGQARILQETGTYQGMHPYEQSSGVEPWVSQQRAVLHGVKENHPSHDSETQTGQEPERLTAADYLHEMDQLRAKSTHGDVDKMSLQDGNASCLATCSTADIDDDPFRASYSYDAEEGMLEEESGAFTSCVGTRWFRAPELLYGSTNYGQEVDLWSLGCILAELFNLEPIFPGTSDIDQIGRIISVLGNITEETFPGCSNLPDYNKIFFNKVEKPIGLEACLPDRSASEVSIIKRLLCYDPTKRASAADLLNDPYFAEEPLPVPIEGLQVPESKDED
In short: as §1

LOC_OS07G06570-cb004 = tested on: LOC_OS07G06570-cb004
In short: as §1

LOC_OS07G07230-cb001 = tested on: LOC_OS07G07230-cb001
In short: as §1
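Also: purified Escherichia coli-expressed rice kinase domain construct.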

Sequence of LOC_OS06G16330-cb003 (as listed by the source): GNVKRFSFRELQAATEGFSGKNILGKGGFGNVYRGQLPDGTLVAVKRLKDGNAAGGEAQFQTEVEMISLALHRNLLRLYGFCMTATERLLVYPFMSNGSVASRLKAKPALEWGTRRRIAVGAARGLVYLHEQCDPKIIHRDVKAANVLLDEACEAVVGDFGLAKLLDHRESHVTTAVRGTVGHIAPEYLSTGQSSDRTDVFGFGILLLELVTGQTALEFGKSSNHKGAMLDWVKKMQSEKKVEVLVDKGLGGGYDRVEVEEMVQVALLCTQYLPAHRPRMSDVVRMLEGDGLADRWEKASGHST

Compound	thermal shift delta Tm (LOC_OS02G45750-cb003) [°C]	thermal shift delta Tm (LOC_OS02G54510-cb004) [°C]	thermal shift delta Tm (LOC_OS03G04050-cb001) [°C]	thermal shift delta Tm (LOC_OS03G12390-cb001) [°C]	thermal shift delta Tm (LOC_OS03G27990-cb004) [°C]	thermal shift delta Tm (LOC_OS03G50450-cb001) [°C]	thermal shift delta Tm (LOC_OS03G50810-cb003) [°C]	thermal shift delta Tm (LOC_OS04G35114-cb001) [°C]	thermal shift delta Tm (LOC_OS04G38480-cb003) [°C]	thermal shift delta Tm (LOC_OS04G41100-cb001) [°C]	thermal shift delta Tm (LOC_OS04G57630-cb004) [°C]	thermal shift delta Tm (LOC_OS05G07850-cb002) [°C]	thermal shift delta Tm (LOC_OS05G16824-cb004) [°C]	thermal shift delta Tm (LOC_OS05G28520-cb001) [°C]	thermal shift delta Tm (LOC_OS05G30820-cb001) [°C]	thermal shift delta Tm (LOC_OS05G43570-cb004) [°C]	thermal shift delta Tm (LOC_OS06G16330-cb003) [°C]	thermal shift delta Tm (LOC_OS06G22820-cb001) [°C]	thermal shift delta Tm (LOC_OS07G06570-cb004) [°C]	thermal shift delta Tm (LOC_OS07G07230-cb001) [°C]
COC(=O)N[C@@H](C)CNc1nccc(-c2cn(C(C)C)nc2-c2cc(Cl)cc(NS(C)(=O)=O)c2F)n1 [Encorafenib (LGX818)]	0.44	-0.06	0.22	-0.2	0.34	0.01	0.12	0.62	0.49	1.63	-0.17	5.07	-3.57	0.85	0.58	0.22	1.92	0.46	1.58	0.67
CC(C)NC(=O)COc1cccc(-c2nc(Nc3ccc4[nH]ncc4c3)c3ccccc3n2)c1	1.3	0.55	0.76	-0.25	0.71	0.77	0.84	1.5	1.83	0.68	0.57	1.61	-3.52	0.71	0.73	0.42	0.58	0.84	0.26	-0.31
Cc1nc(N)sc1-c1ccnc(Nc2ccc(N3CCOCC3)cc2)n1	3.37	1.11	0.62	3.79	1.2	1.67	2.84	5.04	2.31	1.72	2.53	13.4	8.12	0.36	0.56	0.98	6.87	0.66	0.8	0.42
CN(C)C/C=C/C(=O)Nc1cc2c(Nc3ccc(F)c(Cl)c3)ncnc2cc1O[C@H]1CCOC1 [Afatinib (BIBW2992) Dimaleate]	1.42	0.08	0.35	2.3	1.68	0.41	1.38	5.35	2.08	0.45	1.02	7.65	-0.29	0.44	0.24	0.46	2.05	0.61	1.27	0.08
